Source: PubChem BioAssay (National Center for Advancing Translational Sciences (NCATS))
An excerpt weighted towards active compounds, which were near 18% of everything screened.
TDP1 block = inhibitors of human tyrosyl-DNA phosphodiesterase TDP1. Q9NUW8. recombinant TDP1, AlphaScreen DNA substrate cleavage. Potency, µM (doses to about 130 µM), for inactives: at the top dose activity change, negative = inhibition, most hits filed as inhibitors. 350,000 compounds, 0.28% hits. AID 485290; further: potency means the concentration at half of the fitted maximal effect; on the % scale 0 is the no-effect control and ±100 the full control effect; nearly all actives have a fitted effect of over 40% in size
Target sequence (Q9NUW8 whole entry, looked up): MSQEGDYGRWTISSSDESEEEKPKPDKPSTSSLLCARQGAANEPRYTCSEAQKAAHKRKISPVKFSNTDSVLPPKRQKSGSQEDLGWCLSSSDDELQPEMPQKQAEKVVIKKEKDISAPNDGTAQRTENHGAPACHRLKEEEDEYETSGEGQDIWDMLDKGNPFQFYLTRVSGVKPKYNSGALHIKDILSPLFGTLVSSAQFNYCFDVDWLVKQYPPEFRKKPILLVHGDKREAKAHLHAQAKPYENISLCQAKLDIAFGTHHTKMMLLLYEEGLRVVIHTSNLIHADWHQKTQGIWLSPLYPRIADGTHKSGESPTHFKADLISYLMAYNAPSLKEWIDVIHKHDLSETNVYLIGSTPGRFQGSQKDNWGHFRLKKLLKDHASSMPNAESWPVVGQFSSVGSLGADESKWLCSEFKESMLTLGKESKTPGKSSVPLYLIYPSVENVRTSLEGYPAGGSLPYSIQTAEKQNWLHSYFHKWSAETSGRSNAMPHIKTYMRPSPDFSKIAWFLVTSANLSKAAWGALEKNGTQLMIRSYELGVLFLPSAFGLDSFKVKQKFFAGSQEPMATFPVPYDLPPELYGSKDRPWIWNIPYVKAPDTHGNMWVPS
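Here, a 5' biotin and 3' phosphotyrosine-FITC DNA oligonucleotide reports Tdp1 activity: intact substrate bridges AlphaScreen beads, while cleavage leaves a 3' phosphate and drops signal. All incubations at room temperature.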
DT40 TDP1 no CPT = qHTS for Inhibitors of human tyrosyl-DNA phosphodiesterase 1 (TDP1): qHTS in cells in absence of CPT. AID 686978, 2013. 420,000 compounds, 15% hits. DT40 Tdp1-/- hTDP1 cells, no CPT, ATP luminescence, 48 h. Potency, µM (titrated, usually from 46.2 µM), for inactives: at the top dose activity change, negative = growth inhibition, hits mostly inhibitors; further: potency means the concentration at half of the fitted maximal effect; on the % scale 0 is the no-effect control and ±100 the full control effect; nearly all actives have a fitted effect of over 55% in size
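Camptothecin absent (DMSO only). Human TDP1-complemented DT40 knockout cells, 400 cells/well, 37 °C for minimum 48 hr; ATP measured via CellTiter-Glo, 30 min dark incubation, luminescence.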
IL-1B inflam inh = inhibitors of inflammasome signaling (IL-1 beta secretion); THP-1 LPS/ATP IL-1B secretion, AlphaLISA, 16 h; active compounds read low; activity change, % at 57.5 µM; 360,000 compounds, 4.7% hits; AID 743279; in the data active means activity change below about -50%; inconclusive means mostly about -30% to -49%; further: on the % scale 0 is the no-effect control and ±100 the full control effect
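THP-1 cells pretreated 1 hr with compounds (up to 57.5 uM final), then stimulated with LPS (250 ng/mL final) plus ATP (1.25 mM final); secreted IL-1B measured by AlphaLISA after 16 hr, decreased signal indicating inhibition.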
TGFb SMAD3 inh = inhibitors of TGF-b signaling | HepG2 CAGA-GFP TGF-b/SMAD3 reporter, GFP fluorescence, 18 h; TGF-beta stimulated, 500 pg/mL final | Potency, µM (titrated, usually from 46.1 µM), inactives show at the highest dose activity, negative = inhibition, hits mostly inhibitors | 410,000 compounds, 1.2% hits | AID 588855; further: potency means the concentration at half of the fitted maximal effect; on the % scale 0 is the no-effect control and ±100 the full control effect; nearly all actives have a fitted effect of over 65% in size
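Using HEPG2 CAGA-GFP reporter cells at 1000 cells/well, we pinned test compounds, stimulated with recombinant TGF-beta (500 pg/mL final) and measured total well GFP after 18 h.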
TDP1 cell CPT = DT40-hTDP1 cell growth loss with CPT; 420,000 compounds, 12% hits; Potency, µM (series often up to 46.2 µM), inactives show at the highest dose activity change, negative = growth inhibition, most hits filed as inhibitors; chicken DT40 Tdp1-/-;hTDP1 cells + 20 nM CPT, ATP luminescence, 48 h; further: potency means the concentration at half of the fitted maximal effect; on the % scale 0 is the no-effect control and ±100 the full control effect; nearly all actives have a fitted effect of over 55% in size
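Chicken DT40 Tdp1-/- cells stably complemented with human TDP1 were seeded at 400 cells/well in medium containing 20 nM camptothecin, exposed to pin-transferred compounds, and grown at 37 °C for at least 48 hr. Viability was read as ATP luminescence.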
HepG2 tox = HepG2 cytotoxicity, counter-screen for TGF-b inhibitors. AID 588856. HepG2 CAGA-GFP viability, ATP luminescence, 18 h. Potency, µM (highest dose often 46.1 µM), for inactives: at the highest dose activity change, negative = cytotoxicity, hits mostly cytotoxic. 410,000 compounds, 0.76% hits; further: potency means the concentration at half of the fitted maximal effect
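CellTiter-Glo luminescence gave cytotoxicity after 18 hours at 37 degrees C. The cells were HepG2 CAGA-GFP in 1% FBS DMEM, stimulated with 500 pg/mL TGF-beta after compound addition. %Activity was normalised to no-cell wells (complete cell-killing) and DMSO (no toxicity), and curves were fitted and classified.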
Starred values were filed as active, the others as inactive; ? = inconclusive; . = no result given; ! = not active in a repeat; [ ] = another dose, or the depositor's remark. Unless noted, the call rests on the fitted dose curve; in most records, active means well fitted curve in the direction sought with a large enough effect; inconclusive means small, poorly fitted or top-dose-only effect, or another doubt; inactive means no such curve, though single readings can be large; an effect the other way counts as inactive or inconclusive.

SMILES	TDP1 block	DT40 TDP1 no CPT	IL-1B inflam inh	TGFb SMAD3 inh	TDP1 cell CPT	HepG2 tox
CCOc1ccc(Nc2nc3ccccc3c3nnc(CC)n23)cc1	-2.5%	10.3µM*	.	13.1%	14.6µM*	1.5%
CCOC(=O)CC(=O)CSc1nc2ccccc2c(=O)n1CCc1ccccc1	-7.4%	?	.	16.9%	?	-9.9%
CC(C)CN(CCNC(=O)CN1C(=O)CSc2ccc(S(=O)(=O)N3CCOCC3)cc21)CC(C)C	1.2%	20.6µM*!	0.0	13.9%	18.4µM*!	-54.7%
CCC(=O)N1CCCc2cc(S(=O)(=O)N3CCC(C(=O)NCc4ccc(F)cc4)CC3)ccc21	6.6%	-28.8%	.	-5.0%	?	-23.5%
COc1ccc(OCCn2c(NC(=O)c3ccco3)nc3ccccc32)cc1	12.3%	23.1µM*	-19.5	0.0%	18.4µM*	-32.4%
O=C(NCc1cccc(C(F)(F)F)c1)c1[nH]c(C(F)(F)F)nc1-c1ccccc1	.	?	34.3	?	?	-42.9%
COCCCN1C(=O)N(c2ccc(F)cc2)C(=O)C1CC(=O)Nc1ccc(OC)cc1 (configuration not stated)	.	-21.4%	18.2	-3.0%	3.5%	-3.8%
CCOC(=O)c1c(-c2ccccc2)c2cc(OC)ccc2n1CCCN(C)C	.	?	-50.4*	?	?	17.8µM*
CC1=C(NCCc2ccccc2)CCC1=O	7.7%	20.6µM*	38.0	-4.9%	20.6µM*	-8.2%
COc1ccc(-n2c(SCC(=O)NCC3CCCO3)nc3c([nH]c4ccccc43)c2=O)cc1OC (configuration not stated)	4.2%	8.0%	10.9	2.3%	3.6%	-33.3%
O=C(CCl)Nc1cc2[nH]c(=O)[nH]c2cc1Br	-1.6%	1.84µM*	-100.7*	?	2.06µM*	-85.5%
Cc1ccc(Cc2c(-c3ccc(C)cc3)nc3c(C)cc(Br)cn23)cc1	.	16.4µM*	0.0	?	16.4µM*	-16.1%
COc1ccc2oc(C(=O)N(C)Cc3ccc4c(c3)OCCO4)c(C)c2c1	.	?	-4.6	-15.7%	?	-35.1%
CCC12CN3CC(CC)(CN(C1)C3c1ccc([N+](=O)[O-])o1)C2=O (configuration not stated)	-2.4%	-9.3%	11.8	4.0%	3.3%	20.5%
COc1ccc(CNC(=O)Cn2ncc3c([nH]c4ccccc43)c2=O)cc1	-6.2%	?	.	-0.6%	-4.0%	-22.3%
N#Cc1ccc(-c2nc3ccc(Br)cc3c(=O)n2O)cc1	.	?	10.7	-12.4%	?	-34.0%
CCCCN(C(=O)COc1ccc(F)cc1)c1c(N)n(CC(C)C)c(=O)[nH]c1=O	.	-18.7%	-14.2	7.5%	-3.4%	-1.9%
NC(N)=NCC(O)CN(c1ccccc1)c1ccccc1 (configuration not stated)	0.0%	14.6µM*	-82.0*	4.3%	?	-18.6%
O=C(CCCN1C(=O)/C(=C\c2ccccc2)SC1=S)N1CCOCC1	8.5%	?	-83.9*	2.6%	23.1µM*	-12.4%
CC(C)c1c(C(=O)N(C)Cc2cccc3ncccc23)cnn1-c1nccc(-c2ccco2)n1	.	14.6µM*	.	.	-9.1%[9.04 µM]	.
CC1CN(CCOCCSc2ccc(Cl)cc2)CC(C)O1 (configuration not stated)	.	?	0.0	0.7%	-20.6%	-0.5%
Cc1ccc(CNC(=O)c2[nH]c(C(F)(F)F)nc2-c2ccccc2)cc1	.	20.6µM*	20.0	?	?	-20.2%
CN1C(C(=O)c2ccccc2)=C(N)c2ccccc2S1(=O)=O	6.2%	6.7%	-13.3	-10.4%	-17.4%	-0.3%
CSc1nc2n(n1)C(C)C1=C(CCCC1=O)N2 (configuration not stated)	-13.7%	-13.5%	-8.5	0.0%	5.5%	-0.7%
COCCN1C(=O)COc2ccccc2C1C(=O)NCc1ccccc1 (configuration not stated)	.	-13.9%	33.1	.	9.9%	.
SMILES	TDP1 block	DT40 TDP1 no CPT	IL-1B inflam inh	TGFb SMAD3 inh	TDP1 cell CPT	HepG2 tox
COc1ccc(/C=C/c2sc3ccccc3[n+]2CCCCI)cc1OC	.	12.6µM*	.	1.6%	7.94µM*	-7.2%
CC(=O)C1=C(O)C(=O)N(Cc2ccccc2)C1c1ccco1 (configuration not stated)	0.794µM*	1.5%	-0.9	13.1%	3.5%	9.5%
COc1ccc(-c2c3c(=O)n(C)c(=O)n(C)c3cn2-c2ccccc2O)cc1	.	-26.9%	40.0	4.1%	?	-10.8%
CN1CCN(C(c2ccccc2)c2ccccc2)CC1	9.0%[56.1 µM]	?	-13.7	6.7%	?	-12.3%
CC(C)(C)OC(=O)N1CCC(c2c(C(=O)NC3CCN(Cc4ccccc4)CC3)cnn2-c2ccc(F)cc2F)CC1	4.2%	8.2µM*	.	-7.6%	11.6µM*	-0.7%
Cc1ccc(NC(=O)CN(C)S(=O)(=O)c2cccc3nsnc23)cc1	2.8%	-8.9%	-19.2	0.5%	-2.5%	-1.6%
O=C(NNc1nc(N2CCOCC2)nc(N2CCOCC2)n1)c1ccccc1	.	?	-0.9	-53.6%	?	-0.7%
CCc1ccc(-c2cc(C(=O)NN3CCOCC3)c3ccccc3n2)cc1	4.4%	1.3µM*	-19.4	8.3%	8.2µM*	-0.2%
COc1ccccc1CNC(=O)N/C=C/c1ccc(Cl)cc1	0.0%	-10.4%	2.1	46.5%	-2.2%	10.1%
Cc1nnc(SCc2cc(=O)[nH]c(/N=C(\N)Nc3ccccc3)n2)s1	.	20.6µM*	22.5	4.0%	?	15.8%
NC(=O)c1sc2nc(-c3cccnc3)ccc2c1N	-3.1%	?	-66.7*	2.1%	?	-2.6%
